Screens from PubChem.
Shown are actives, neighbours in structure and some others; about 0.74% of the full set was active somewhere.
PKA kinase inh – inhibitors of human protein kinase A. 65,000 compounds, 0.1% hits. inhibition, % at 6 µM. PKA Kemptide phosphorylation, Kinase-Glo ATP luminescence;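 active = inhibition above the screen-wide mean inhibition plus 3 SD, cut at about 21% in these data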
ROCK2 inh – ROCK2 (human) kinase inhibition | O75116 | purified ROCK2, Kinase-Glo ATP depletion luminescence | inhibition, % at 6 µM | 60,000 compounds, 0.35% hits | AID 604;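 active = inhibition above the screen-wide mean inhibition plus 3 SD, cut at about 18% in these data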;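 note: plate controls were DMSO wells for no effect and Y-27632 control wells after no-enzyme background subtraction for full effect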
PLK1 inh – blocks human PLK1 kinase activity; recombinant PLK1 kinase, TR-FRET peptide phosphorylation; inhibition, % at 10 µM; 97,000 compounds, 0.53% hits;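 active = inhibition of 50% or more in the single-concentration screen; inactive = inhibition below 50%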;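 note: 0% = DMSO max control and 100% = H-89 dihydrochloride min control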
PLK1 PBD inh – Plk1 (human) PBD binding inhibition | P53350 | inhibition, %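 (tested at about 20 µM)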 | 97,000 compounds, 0.13% hits | Plk1 PBD phosphopeptide binding, fluorescence polarization; in the data active = inhibition above about 34%, passing the limit was not always enough
The depositor's hits bear a star.

How did Cc1[nH]nc2c1C(c1ccc(-c3ccccc3C#N)o1)C(C#N)=C(N)O2 (stereo not drawn) do in these assays?
PKA kinase inh: 8; ROCK2 inh: 40*; PLK1 inh: 50; PLK1 PBD inh: -13

How did CCN(CC)CCNC(=O)Cn1c(C)cc2ccccc2c1=O do in these assays?
PLK1 inh: 2; PLK1 PBD inh: -1

Results for COC1(OC)N=C(N)C2(C#N)C(c3ccc4c(c3)OCO4)C12C#N (stereo not drawn) ?
PKA kinase inh: 18; ROCK2 inh: 29*; PLK1 inh: 31; PLK1 PBD inh: 15

How did CN1CCc2nc(SCC(=O)Nc3ccc(Cl)cc3)c(C#N)cc2C1 do in these assays?
PKA kinase inh: 5; ROCK2 inh: 4; PLK1 inh: 53*; PLK1 PBD inh: -13

What do the screens show for `O=C(Nc1c(C(=O)O)oc2ccc(Br)cc12)c1ccccc1`?
PKA kinase inh: 10; ROCK2 inh: 5; PLK1 inh: 51*; PLK1 PBD inh: 1

Results for C=CCOc1c(Br)cc(CNc2ccc(NC(=O)C(C)C)c(OC)c2)cc1OC ?
PLK1 inh: -4; PLK1 PBD inh: 2

How did Fc1ccc(-c2nc3ccncc3[nH]2)cc1 do in these assays?
PLK1 inh: 65*; PLK1 PBD inh: -12

Results for Cc1nn2c([nH]c(=O)c3ccccc32)c1C=O ?
PLK1 inh: -15; PLK1 PBD inh: 1

What do the screens show for `COc1cccc(-n2c(SCC(N)=O)nnc2-c2c[nH]c3ccccc23)c1`?
PKA kinase inh: -1; ROCK2 inh: 2; PLK1 inh: 68*; PLK1 PBD inh: 25

Results for NCCCC(=O)N1c2ccccc2Sc2ccccc21 ?
PKA kinase inh: 6; ROCK2 inh: 4; PLK1 inh: 66*; PLK1 PBD inh: 6

What do the screens show for `CCCCNC(=O)CS(=O)Cc1nc(-c2ccc(C)cc2)oc1C` (stereo not drawn)?
PKA kinase inh: 4; ROCK2 inh: 4; PLK1 inh: -14; PLK1 PBD inh: 6

How did COc1ccccc1S(=O)Cc1ccc(C(=O)NC2CCCC2)o1 (stereo not drawn) do in these assays?
PKA kinase inh: 11; ROCK2 inh: 3; PLK1 inh: 24; PLK1 PBD inh: 17

How did CC(=O)c1cc(C#N)c(SCc2ccncc2)nc1C do in these assays?
PKA kinase inh: 2; ROCK2 inh: 28*

What do the screens show for `CCOc1ccc(-n2c(SCC(=O)Nc3cc(C)on3)nnc2-c2c[nH]c3ccccc23)cc1`?
PLK1 inh: -10; PLK1 PBD inh: -13

Results for CCOC(=O)C1=C(CSc2nc(-c3ccncc3)ccc2C#N)OC(N)=C(C#N)C1c1cccnc1 (stereo not drawn) ?
PKA kinase inh: 5; ROCK2 inh: 21*

How did O=c1cc(N2CCOCC2)[nH]c(=O)n1Cc1ccc(F)cc1 do in these assays?
PKA kinase inh: 7; ROCK2 inh: 8; PLK1 inh: 69*; PLK1 PBD inh: -17

Results for COCCn1c(Cc2ccccc2)nnc1SCC(=O)Nc1cc(C)on1 ?
PKA kinase inh: -2; ROCK2 inh: -7; PLK1 inh: 2; PLK1 PBD inh: 6

What do the screens show for `COc1ccc2c(c1)c(=O)oc1cc(OCC(=O)N3CCc4ccccc4C3)ccc12`?
PLK1 inh: 1; PLK1 PBD inh: -13

How did COc1ccc(-c2csc(N(CCc3ccc(OC)c(OC)c3)C(=O)COc3ccccc3)n2)cc1 do in these assays?
PLK1 inh: -9; PLK1 PBD inh: -18

Results for Cc1ccc(-c2nc(C3CCCN(S(=O)(=O)c4ccc(C)cc4)C3)no2)cc1 (stereo not drawn) ?
PKA kinase inh: 5; ROCK2 inh: 3; PLK1 inh: 67*; PLK1 PBD inh: -28

How did COc1ccc(-c2nc3ccncc3[nH]2)cc1OC do in these assays?
PLK1 inh: -4; PLK1 PBD inh: -15

How did CCc1nnc(NC(=O)CSc2nnc(-c3c[nH]c4ccccc34)n2CC)s1 do in these assays?
PKA kinase inh: 11; ROCK2 inh: 5; PLK1 inh: -8; PLK1 PBD inh: 15

What do the screens show for `CCCC(=O)Nc1nnc(-c2ccc(Cl)s2)o1`?
PKA kinase inh: 3; ROCK2 inh: -5; PLK1 inh: 64*; PLK1 PBD inh: 7

What do the screens show for `CCN1CCN(c2ncnc3c2sc(=S)n3-c2ccccc2)CC1`?
PKA kinase inh: -6; ROCK2 inh: 0

Results for COc1ccccc1NC(=O)CSc1nnc(Cc2ccccc2)o1 ?
PKA kinase inh: 5; ROCK2 inh: -2; PLK1 inh: -8; PLK1 PBD inh: 4

How did Cc1ccc(N(C)C(=O)N2CCN(S(=O)(=O)c3ccc4ccccc4c3)CC2)cc1 do in these assays?
PLK1 inh: 6; PLK1 PBD inh: 0

What do the screens show for `NC(=O)c1sc2nc3c(c(-c4ccco4)c2c1N)CCC3`?
PKA kinase inh: 9; ROCK2 inh: 35*; PLK1 inh: 10; PLK1 PBD inh: 0

How did COc1ccc(/C=N/NC(=O)c2sccc2OCc2ccc(F)cc2)cc1OC do in these assays?
PLK1 inh: -3; PLK1 PBD inh: 21

How did CC(C)(C)NC(=O)C1CCCN(S(=O)(=O)c2cccc3cccnc23)C1 (stereo not drawn) do in these assays?
PKA kinase inh: 8; ROCK2 inh: 6; PLK1 inh: 62*; PLK1 PBD inh: -38

How did CC1(C)Cc2c(c(-c3ccco3)nc3n[nH]c(N)c23)CO1 do in these assays?
PKA kinase inh: 31*; ROCK2 inh: 2; PLK1 inh: 52*; PLK1 PBD inh: -10

Results for COC(=O)c1sc2cnccc2c1N ?
PKA kinase inh: 17; ROCK2 inh: 42*; PLK1 inh: 31; PLK1 PBD inh: 3

How did CN(C(=O)Nc1ccc(Cl)cc1Cl)[C@H]1c2cc(Br)ccc2OC[C@H]1CO do in these assays?
PLK1 inh: -6; PLK1 PBD inh: -42

Results for CC1(C)Cc2c(C#N)c(NCc3ccco3)nc(-c3ccco3)c2CO1 ?
PKA kinase inh: 7; ROCK2 inh: 7

Results for O=C(CSc1ncnc2nc[nH]c12)N1CCOCC1 ?
PKA kinase inh: 9; ROCK2 inh: 4; PLK1 inh: 21; PLK1 PBD inh: -17

What do the screens show for `CC1CCN(c2nc3ccccc3nc2N2CCC(C)CC2)CC1`?
PLK1 inh: -10; PLK1 PBD inh: -21

How did CCn1c(=S)sc2c(=O)[nH]c(C)nc21 do in these assays?
PKA kinase inh: 7; ROCK2 inh: 4; PLK1 inh: 58*; PLK1 PBD inh: 7

What do the screens show for `CC1=CC(C)(C)N(C(=O)CSc2nnc(-c3ccc(C)cc3)o2)c2ccc(C)cc21`?
PLK1 inh: -4; PLK1 PBD inh: -6

Results for Cc1cc2ccccc2c(=O)n1CC(=O)Nc1ccc2c(c1)OCO2 ?
PKA kinase inh: 22*; ROCK2 inh: 13

Results for O=C(CSc1ncn[nH]1)Nc1nnc(-c2ccccc2)s1 ?
PKA kinase inh: -5; ROCK2 inh: -7; PLK1 inh: 63*; PLK1 PBD inh: 9

How did Cc1ccc(-c2nc(CS(=O)CC(=O)NCCC(C)C)c(C)o2)cc1 (stereo not drawn) do in these assays?
PKA kinase inh: 5; ROCK2 inh: 3; PLK1 inh: 67*; PLK1 PBD inh: 9

How did CCOc1ccc(N(C(C)C(=O)N/N=C(\C)c2cccc(NC(=O)c3ccccc3)c2)S(C)(=O)=O)cc1 (stereo not drawn) do in these assays?
PLK1 inh: -3; PLK1 PBD inh: -8

What do the screens show for `CCOC(=O)N1CCC(NC(=O)C2CCN(C(=O)N3CCOc4ccccc43)CC2)CC1`?
PKA kinase inh: -4; PLK1 inh: 55*; PLK1 PBD inh: 18

Results for O=c1cc(N2CCN(c3ccc(F)cc3)CC2)[nH]c(=O)n1Cc1ccc(F)cc1 ?
PLK1 inh: -7; PLK1 PBD inh: 13
